Hits are enriched below; roughly 2.8% of the tested compounds scored in any of these assays.
Pol beta inh: DNA polymerase beta (human) inhibition | Potency, µM (series often up to 114 µM), hits mostly inhibitors | Pol beta primer extension/strand displacement, fluorescence kinetic | 340,000 compounds, 1.3% hits
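Reaction started by 50 nM substrate onto compound-treated Pol beta (10 nM, 15 min preincubation, room temperature); plates read at 0 min and 10 min. Normalized concentration-effect data fitted by four-parameter Hill equation.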
POLH inh: DNA polymerase eta (human) inhibition. Potency, µM (doses to about 114 µM), actives largely listed as inhibitors. Q9Y253. recombinant Pol eta, fluorescent DNA replication assay. 390,000 compounds, 1.2% hits
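Pol eta (10 nM) was preincubated with compounds for 15 min at room temperature, after which fluorescent replication substrate (50 nM final) was added to start the reaction. Fluorescence was read kinetically at 0 and 10 min.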
PI5P4Ka inh: blocks human PI5P4K alpha kinase activity; PI5P4Kalpha enzyme, ADP-Glo luminescence, 60 min; stronger effect = lower value; max response, %; 330,000 compounds, 1.2% hits; AID 652105; active = max response of -50% or lower; inconclusive = between -30% and -50%; inactive = -30% or higher; note: value at the top dose of about 77 µM
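Compounds were pin-transferred onto PI5P4Kalpha and substrate in HEPES pH 7.4 buffer with EGTA, CHAPS and 5% DMSO. ATP (5 microM final) started the reaction, which ran 60 minutes at room temperature before ADP-Glo detection.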
Pol kappa inh: blocks human DNA polymerase kappa activity | 400,000 compounds, 0.53% hits | Q9UBT6 | AID 588579 | purified Pol kappa, fluorescent DNA synthesis assay, 10 min | Potency, µM (series often up to 107 µM), hits mostly inhibitors
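10 nM Pol kappa preincubated 15 min at room temperature with compounds, then reaction started with substrate at 50 nM final. Fluorescence read kinetically at 0 and 10 min; buffer-only wells served as negative control.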
Pol iota inh: blocks human DNA polymerase iota activity. Pol iota fluorescent replication assay, 10 min. Q9UNA4. 390,000 compounds, 1% hits. Potency, µM (series often up to 115 µM), most hits filed as inhibitors
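Pol iota at 10 nM preincubated 15 min with compounds at room temperature; reaction started with fluorescent substrate, 50 nM final. Fluorescence read kinetically at 0 and 10 min; buffer-only wells as negative control.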
PI4K2A inh: blocks human PI4K2A kinase activity | Q9BTU6 | AID 1346378 | activity change, negative = inhibition, % at 76.9 µM | purified PI4K2A, ADP-Glo luminescence, 1 h; stronger effect = lower value | 420,000 compounds, 0.13% hits; in the data active = activity change below about -50%; inconclusive = mostly about -30% to -49%
Target sequence (Q9BTU6 whole entry, looked up): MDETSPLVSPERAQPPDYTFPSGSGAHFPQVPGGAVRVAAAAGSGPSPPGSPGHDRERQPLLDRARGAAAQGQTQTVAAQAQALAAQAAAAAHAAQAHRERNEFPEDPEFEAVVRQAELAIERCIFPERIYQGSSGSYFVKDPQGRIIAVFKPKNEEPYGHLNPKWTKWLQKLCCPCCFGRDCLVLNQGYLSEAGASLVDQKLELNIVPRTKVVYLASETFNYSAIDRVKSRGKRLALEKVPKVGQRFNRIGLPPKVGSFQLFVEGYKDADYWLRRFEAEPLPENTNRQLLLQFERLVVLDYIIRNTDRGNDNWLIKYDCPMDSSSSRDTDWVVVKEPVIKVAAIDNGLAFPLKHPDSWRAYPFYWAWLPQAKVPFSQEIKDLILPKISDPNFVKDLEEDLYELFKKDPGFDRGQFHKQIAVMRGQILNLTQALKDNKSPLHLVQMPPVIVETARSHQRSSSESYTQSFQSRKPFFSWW
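Compounds are screened against recombinant PI4K2A using PI as substrate and ATP, the latter dispensed at 300 microM. Reactions run one hour at ambient temperature before ADP-Glo detection; full inhibition defined by wells lacking enzyme.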
A number is an active result; - = inactive; ? = inconclusive; . = no result shown; ! = a repeat was not active. Unless noted, calls come from the whole dose curve; as a rule, active = well fitted inhibition curve with a large enough effect; inconclusive = small, poorly fitted or top-dose-only effect, or another doubt; inactive = no such curve, though single readings can be large or run the other way.

SMILES	Pol beta inh	POLH inh	PI5P4Ka inh	Pol kappa inh	Pol iota inh	PI4K2A inh
Cc1cc2c(cc1C)N[C@]1(C[C@H]3CCCC(=O)N4CC[C@@H](C1)[C@@H]34)C(=Nc1ccccc1C)N2	.	.	.	-	-	.
O=C(Cn1sc2ccccc2c1=O)Nc1ccc(F)cc1	.	-	-91.5	.	.	-
O=C(O)c1ccc(N/N=C/c2ccc(-c3ccc(Cl)cc3Cl)o2)cc1	?	?	-	-	-	-
O=c1cc(CSc2nnc(COc3ccccc3Cl)o2)nc2sccn12	35µM	-	.	-	-	-
O=C(COc1ccccc1[N+](=O)[O-])N/N=C/c1ccc(O)c([N+](=O)[O-])c1	-	?	?	-	-	-
CC(C)CC(=O)Nc1ccc(-c2nnn(CC(=O)NCc3ccco3)n2)cc1	?	-	-	-	79.4µM	-
C1=Cc2ccccc2/C1=C\c1cc[cH-]c1.[Fe+2].c1cc[cH-]c1	.	.	.	1.1µM	1.8µM	.
CCCCn1c(C)cc2c(c1=O)C1O[C@](c3ccsc3)(Cc3ccccc31)O2	2.24µM	.	.	.	.	.
O=C(Nc1ccc(F)cc1)OCc1cn(Cc2c(F)cccc2F)nn1	.	.	.	.	.	-
COC(=O)[C@]12C[C@H](CC(=O)NCc3ccc(C)o3)C(=O)N(CCc3ccc(OC)c(OC)c3)C1=C[C@H](COCc1ccccc1)O[C@@H]2C	.	.	.	.	.	-
O=S(=O)(c1cccc(-c2n[nH]c(=S)o2)c1)N1CCOCC1	-	-	-73	-	-	-
O=C(C[n+]1csc2ccccc21)c1cccc([N+](=O)[O-])c1	.	.	.	-	-	.
Cc1ccc(-c2nc(N)s[n+]2-c2ccccc2)cc1	-	-	-80	-	-	-
Cc1ccc(C)c(N2CCN(C3=C(c4ccccc4)C(=O)c4ccccc43)CC2)c1	-	-	.	-	-	-
Cc1cc2nc(-c3ccc(SCC(=O)N4CCN(C(=O)c5ccco5)CC4)nc3)[nH]c2cc1C	35µM	79µM	.	?	?	-
CN(C)c1ccc(/C=C2\C(=N)N3N=C(CC(=O)N4CCCCC4)SC3=NC2=O)cc1	?	?	?	?	50µM	-
Cc1cc(C)c2c(=O)n(CC(=O)NCCCN3CCN(c4ccccc4F)CC3)sc2n1	-	-	-77	-	-	-
O=C(CCn1cnc2ccccc2c1=O)NCc1ccccc1	20µM	?	.	-	-	-
CC(C)(C)c1ccc(/C=C/C(=O)Nc2ccncc2)cc1	?	-	-	-	-	-
COc1cccc(CNC(=O)CCn2cnc3ccccc3c2=O)c1	14.1µM	-	.	-	?	-
O=C1/C(=C/c2ccco2)SC(=S)N1C1CCS(=O)(=O)C1 (stereo not drawn)	12.6µM	-	?	?	?	-
CC(C)c1ccc(/C=C/c2[nH]c(=O)[nH]c(=O)c2[N+](=O)[O-])cc1	-	?	-57	-	?	-
CCN(CC)c1cc(C)c2cc(NC(=O)c3ccc(OC)c(OC)c3)ccc2n1	13µM	-	.	?	?	-
CCCCCCCCN1C(=O)[C@H](CC(=O)NCCCCc2ccccc2)C[C@@]2(C(=O)OC)CC(C)(C)CC=C12	.	.	-	.	.	-
CCOC(=O)Cc1csc(NC(=O)CSc2nc(-c3ccccc3)c(C#N)c(=O)[nH]2)n1	-	-	-65	-	-	-
SMILES	Pol beta inh	POLH inh	PI5P4Ka inh	Pol kappa inh	Pol iota inh	PI4K2A inh
C=C1c2cccc(O)c2C(O)=C2C(=O)[C@]3(O)C(O)=C(C(N)=O)C(=O)C(N(C)C)C3C(O)C12 (stereo partly drawn)	.	.	.	3.98µM	.	.
C=C1[C@@H](O)CN(Cc2ccc(OC)cc2)S1(=O)=O	.	.	.	-	-	.
O=C(Nc1ccc2c(c1)CCC2)C1COc2ccccc2O1 (stereo not drawn)	17.8µM	-	.	-	?	-
COc1ccccc1NC(=O)CCn1cnc2ccccc2c1=O	?	.	.	-	89.1µM	-
CN1CCOc2cc(S(=O)(=O)N3CCN(c4nc(-c5cccs5)nc5ccccc45)CC3)ccc21	.	.	.	-	-	.
Cc1cc(C)c2nc3c(c(C(=O)O)c2c1)CCC3	17.8µM	14.1µM	-	-	?	-
Cc1ccc(-c2nnc(SCC(=O)Nc3ccc(Oc4ccccc4)cc3)n2-c2ccc(Cl)cc2)cc1	.	.	.	.	.	-
Cc1ccc(Cl)cc1NC(=O)Cn1c(=O)n(CCC(=O)N2CCc3ccccc3C2)c(=O)c2ccccc21	-	-	.	-	-	-
C#CCOCCOCCOCCNc1nc(N2CCN(C(=O)CCCCCCCCCCNC(=O)[C@H]([C@@H](C)CC)n3cc(CCCCCN)nn3)CC2)nc(N2CCN(C(=O)CCCCCCCCCCNC(=O)[C@H](CCCCN)n3cc(CCCC(=O)O)nn3)CC2)n1	.	-	?	-	-	-
Cc1ccc(OCCCSc2nc(-c3ccc(C(C)(C)C)cc3)nc3cc(=O)[nH]n23)cc1C	?	45µM	.	-	-	-
COc1ccccc1OCCCCn1c(-c2ccc(Cl)cc2)nc2ccccc2c1=O	-	-	.	-	-	-
C=CCn1c(SCC(=O)NCCCC)nc2scc(-c3ccco3)c2c1=O	22.4µM	10µM	-57.5	39.8µM	20µM	?
